# Results published in PubChem BioAssay AID504834 (National Center for Advancing Translational Sciences (NCATS), 2011).
# Values joined by “and” are separate entries in the source; they are usually repeats but may differ in a detail not shown here. Equal entries are not always repeated. The whole screen tested about 320,000 compounds, of which about 22,000 (6.9%) were called active. Where a call stands in place of a potency, no number is given. Roughly 27% stayed inconclusive and do not appear here. Calls follow the shape of the dose curve; as a rule, active = well fitted inhibition curve with a large enough effect; inconclusive = small, poorly fitted or top-dose-only effect, or another doubt; inactive = no such curve, though single readings can be large or run the other way. For the sample, actives were picked, then their nearest neighbours and some compounds at random. Some structures have more than one record in an assay (separate samples or runs), and their calls can disagree.
# Test: Primary qHTS for delayed death inhibitors of the malarial parasite plastid, 96 hour incubation
# Conditions: P. falciparum luciferase reporter growth; series mostly up to 28.7 µM
# Source text: The goal of this screen is to discover new antimalarial compounds that act by inhibiting the development of the apicoplast in the malarial parasite Plasmodium falciparum. The biochemical processes that make this organelle essential for erythrocytic stage parasites are not well understood. However, antibiotics such as azithromycin and tetracycline, which target the apicoplast translational machinery, have a potent antimalarial effect.
# We have developed a cell-based assay that measures parasite growth based on the expression of an integrated copy of a firefly luciferase reporter. To detect small molecules that cause this "delayed death" phenotype, erythrocytes infected with the luciferase-expressing parasites were incubated with compounds for either one or two generations, corresponding to 48 and 96 hours, respectively. Compounds that inhibit parasite growth in the second generation, but not the first, should be enriched in antimalarials that target the apicoplast. Growth inhibition is detected by a decrease in luciferase activity.
# Assay Provider: David Fidock and Eric Ekland, Columbia University
# Keywords: NIH Roadmap, MLPCN, MLI, MLSMR, qHTS, NCGC, qHTS, malaria, luciferase, viability
# Four microliters of infected erythrocytes (2% hematocrit, 0.05% parasitemia final concentration) in culture medium were dispensed and the plates incubated for 96 hours at 37 C in 5% CO2. Two microliters of luciferase detection reagent was added and luminescence was detected by a ViewLux (PerkinElmer) reader.
# Potency is read from the fitted curve at half-maximal effect.
SMILES,Potency,"activity change, negative = inhibition"
CCn1c(=N)n(CC(=O)c2cccc(OC)c2)c2ccccc21,inactive,–
O=C(COC(=O)/C=C/c1cn(-c2ccccc2)nc1-c1cccnc1)Nc1ccc(Cl)cc1Cl,inactive,–
COC(c1ccccc1)(c1ccccc1)C(Oc1nc(C)cc(C)n1)C(=O)O (stereo unspecified),inactive,–
Cc1occc1C(=O)NC1CCCN(Cc2ccc(CC(C)C)cc2)C1 (stereo unspecified),inactive,–
CN(C)c1ccc(C2Nc3ccccc3C(=O)N2NS(=O)(=O)c2ccccc2)cc1 (stereo unspecified),inactive,–
COc1ccc(CNC(=O)COc2cccnc2[N+](=O)[O-])cc1,inactive,–
CCn1c(SC(C)C(=O)Nc2ccc(N3CCOCC3)cc2)nnc1-c1ccco1 (stereo unspecified),inactive,–
CCn1c(SCC(=O)NCC2CCCO2)nc2ccccc21 (stereo unspecified),inactive,–
N#Cc1ccc(OCC(=O)NC(=O)NC2CCS(=O)(=O)C2)cc1 (stereo unspecified),inactive,–
C=CCn1c(SCC(=O)c2ccc(Br)cc2)nnc1C(C)NC(=O)Cc1ccc(OC)cc1 (stereo unspecified),inactive,–
O=S(=O)(O)c1nc2ccccc2n1Cc1ccc(Cl)cc1Cl,inactive,–
COC(=O)C1=C(C)NC2=C(C(=O)c3ccccc32)C1c1ccc(-c2ccc(C(=O)O)cc2)o1 (stereo unspecified),inactive,–
Cc1nc(N)nc(SCc2ccc([N+](=O)[O-])cc2)c1N,inactive,–
CN(C(=O)CSc1nnnn1-c1ccccc1)C1CCCCC1,–,1.42% [at 5.75 µM] (inactive)
CC(=O)c1c(C)[nH]c(C(=O)N2CCN(S(=O)(=O)c3ccc(F)c(F)c3)CC2)c1C,inactive,–
COC(=O)c1c(NC(=O)COc2ccc(Cl)cc2Cl)sc2c1CC(C)(C)NC2(C)C,6.57 µM (active),–
COc1ccc(-c2csc(NC(=O)COC(=O)c3ccc(Br)o3)n2)cc1,inactive,–
Cc1ccc(C)c(N2CCN(C(=O)Cn3ncn4cccc4c3=O)CC2)c1,inactive,–
N#Cc1cc([N+](=O)[O-])ccc1NCC1CCCO1 (stereo unspecified),inactive,–
Cc1cccc(C(=O)Nc2ccc(C(=O)N/N=C/c3cccc(C)n3)cc2)c1,inactive,–
O=C(CSc1nc(=O)n2ccccc2n1)Nc1ccc2c(c1)OCCO2,inactive,–
CSc1ccc(Cl)c(C(=O)OCC(=O)N2CCNC2=O)c1,inactive,–

SMILES,Potency,"activity change, negative = inhibition"
COCCN(C(=O)CSCc1ccc(C)cc1)c1c(N)n(CC(C)C)c(=O)[nH]c1=O,inactive,–
CCCCCc1c(C)nc(N2CCN(Cc3ccc4c(c3)OCO4)CC2)[nH]c1=O,inactive,–
O=C(OCC(=O)c1cccs1)c1ccc([N+](=O)[O-])o1,inactive,–
CCOC(=O)c1ccc(NC(=O)c2nc[nH]c2C(=O)NCc2ccccc2)cc1,inactive,–
COc1ccc(CCNC(=O)COc2ccc3c(c2)OCO3)cc1,inactive,–
Oc1ccc2ccccc2c1N=Nc1nccs1,9.28 µM (active),–
COc1ccc(NS(=O)(=O)c2ccc(NC(C)=O)cc2)cc1OC,inactive,–
O=C(Nc1ccncc1)c1ccc(Cl)c([N+](=O)[O-])c1,inactive,–
O=C(NCc1ccc(F)cc1)C1CCC(CNc2c(N3CCOCC3)c(=O)c2=O)CC1 (stereo unspecified),inactive,–
COc1ccc(-c2[nH]nc3c2C(c2ccncc2)C(C#N)=C(N)O3)cc1 (stereo unspecified),4.65 µM (active),–
CN1CCN(C2=NCCO2)CC1,inactive,–
C=CCn1c(SCc2ccc(Cl)c(Cl)c2)nnc1C(CO)NC(=O)c1ccc(OC)cc1 (stereo unspecified),inactive,–
O=C(CCCCCNC(=O)c1ccccc1)N/N=C/c1ccccc1,1.47 µM (active),–
CCOc1ncccc1C(=O)OCC(=O)Nc1cccc(S(=O)(=O)N2CCCCCC2)c1,inactive,–
CCc1noc(C)c1C(=O)Nc1nc2ccc(OC)cc2s1,inactive,–
O=C(COc1ccc(S(=O)(=O)N2CCCCC2)cc1)NCc1ccccn1,inactive,–
CNC(=O)C1CC(=O)N(Cc2ccc3c(c2)OCO3)C(=Nc2ccc(F)cc2)S1 (stereo unspecified),6.57 µM (active),–
CCOCCCNc1c(CC)c(C)c(C#N)c2nc3ccccc3n12,inactive,–
COc1cccc(/C=N/Nc2ncc(C(F)(F)F)cc2Cl)c1O,inactive,–
O=C(NCC(c1ccco1)N1CCc2ccccc2C1)c1ccccc1Cl (stereo unspecified),inactive,–
CSCCC(NC(=O)c1ccccc1)C(=O)N1CCN(Cc2ccc(Cl)cc2)CC1 (stereo unspecified),1.65 µM (active),–
Cc1ccc(-n2ncc3c2CC(C)(C)CC3NC(=O)Cc2c(C)noc2C)cc1 (stereo unspecified),inactive,–

SMILES,Potency,"activity change, negative = inhibition"
CCc1ccc(C(=O)OCC(=O)Nc2cccc(S(=O)(=O)NC3=NCCCCC3)c2)cc1,10.4 µM (active),–
COc1ccccc1C(=O)Nc1ccnn1C1CCN(C(=O)C(C)(C)C)CC1,inactive,–
Cc1cc(C(=O)OC(C)C(=O)NC2CCCCC2C)c(C)o1 (stereo unspecified),inactive,–
COc1ccc([C@H]2CC(=O)C=C(c3ccc(C)cc3)C2)cc1,inactive,–
CC(C)C(C(=O)NCc1ccco1)N(CC1CCCO1)C(=O)CNS(=O)(=O)c1ccc(F)cc1 (stereo unspecified),inactive,–
CCOc1cc(/C=N/NC(=O)c2cccc(S(=O)(=O)N3CCOCC3)c2)ccc1OCC(=O)N(C)C,inactive,–
CN(C)N1C(N)=C(C#N)C(c2ccc(Br)cc2)C2=C1CCCC2=O (stereo unspecified),2.94 µM (active),–
O=C(Nc1ccccc1C(=O)N1CCOCC1)c1ccc(Cl)cc1,13.1 µM (active),–
COc1ccc(CCNC(=O)CCCCn2c(=O)[nH]c3ccccc3c2=O)cc1OC,inactive,–
COc1ccc(C(=O)Nc2ccccc2C(=O)NCc2ccco2)cc1,inactive,–
CNC1(c2nnnn2-c2c(C)cccc2C)CCOC(C)(C)C1 (stereo unspecified),inactive,–
CC(=O)NC1CCN(CC(=O)Nc2nccs2)CC1,inactive,–
O=C(Nc1ccccc1)/C(=C\c1ccco1)NC(=O)c1ccco1,inactive,–
COc1ccc(NC(=O)c2cc([N+](=O)[O-])ccc2NC(=O)CNC2CCCCC2C)c(OC)c1 (stereo unspecified),inactive,–
COc1ccccc1C(=O)NNC(=O)CCN1C(=O)/C(=C\c2ccccc2)SC1=S,inactive,–
COc1ccc(NC(=O)CSc2ccc(-c3ccco3)nn2)c(OC)c1,14.7 µM (active),–
COc1ccc(N2CCN(S(=O)(=O)c3cc(Br)cnc3N)CC2)cc1,inactive,–
CC(C)(C)n1nnnc1C(c1ccccc1F)N1CCN(C(=O)c2ccco2)CC1 (stereo unspecified),inactive,–
O=C(CN(c1cccc(Cl)c1)S(=O)(=O)c1ccccc1)NN=C1CCCC1,inactive,–
Cc1ccc(S(=O)(=O)CCC(=O)OCC(=O)N(C)C2CCS(=O)(=O)C2)cc1 (stereo unspecified),inactive,–
CSc1ncccc1C(=O)Nc1ccc2c(c1)OCO2,inactive,–
Cc1occc1-c1nnc(SCC(=O)NC2CCCCC2)o1,inactive,–

SMILES,Potency,"activity change, negative = inhibition"
Cc1ccc(S(=O)(=O)NNC(=O)/C=C/c2cccc(F)c2)cc1,inactive,–
O=C(NCC(=O)N1CCN(c2ccccc2O)CC1)c1ccc2ccccc2c1,6.57 µM (active),–
COc1ccc(C)cc1-n1nnnc1SCC(=O)c1cc(C)n(Cc2ccco2)c1C,10.4 µM (active),–
c1cc(-c2nn[nH]n2)ccc1CN1CCCCC1,inactive,–
CN=C(NC#N)NCCSCc1nc[nH]c1C,inactive and 13.5 µM (active),–
COc1ccc(-c2nn(-c3ccccc3)cc2/C=N/Nc2ccccn2)cc1OC,3.7 µM (active),–
Cc1cc(C(=O)OCC(=O)Nc2ccccc2Cl)c(C)o1,inactive,–
COC(=O)C1C(=O)c2c([nH]c(C(=O)OCCSC)c2C)CC1C (stereo unspecified),3.7 µM (active),–
Cc1nc2ccccc2c(=O)n1-c1ccc(F)c(NC(=O)c2cccs2)c1,inactive,–
Oc1ccccc1C1=NN(c2ccccc2)C(c2ccccc2)C1 (stereo unspecified),1.65 µM (active),–
Cc1ccc(/C=N/NC(=S)Nc2cccc(S(=O)(=O)N(C)C)c2)o1,6.57 µM (active),–
CN(C)CCn1c2c(c(SCC(=O)NCc3ccccc3)nc1=O)CCC2,inactive,–
O=C1CCCCC(=O)c2ccccc2N1,inactive,–
NC(=O)c1ccc(Nc2ccc3c(c2)CCC3)c([N+](=O)[O-])c1,inactive,–
CC(C)CC(CCc1ccccc1)OS(N)(=O)=O (stereo unspecified),inactive,–
O=C(CS(=O)(=O)c1ccccc1)Nc1ccc(S(=O)(=O)Nc2ccccn2)cc1,inactive,–
CN1CCN(NC(=O)c2ccc(S(=O)(=O)N3CCCCCC3)cc2)CC1,inactive,–
COc1ccccc1Oc1ccc(N2CC(C(=O)OCC(=O)c3ccc(F)cc3)CC2=O)cc1 (stereo unspecified),inactive,–
Cc1cc(C)cc(C(=O)NC(CC(N)=O)c2ccc(N3CCC(N4CCCCC4)CC3)c([N+](=O)[O-])c2)c1 (stereo unspecified),inactive,–
O=C(CCc1ccccc1)Nc1ccnn1C1CCN(Cc2ccc(OCCO)cc2)CC1,inactive,–
O=S(=O)(c1ccc(SCc2ccccc2)nc1)N1CCCCCC1,inactive,–
O=C(CCNC(=O)c1ccccc1Cl)NCc1ccco1,inactive,–

SMILES,Potency,"activity change, negative = inhibition"
COc1cccc(NC(=O)Cn2c3ccccc3c3nc4n(c(=O)c32)CCS4)c1,inactive,–
CC(C)NC(=O)N1CCN(c2ccncc2S(=O)(=O)N2CCCCC2)CC1,inactive,–
COc1ccccc1-n1c(SCC(=O)Nc2cccc(C(=O)O)c2)nnc1-c1ccccc1O,inactive,–
Nc1ccccc1Sc1ccc(C(F)(F)F)cc1[N+](=O)[O-],inactive,–
O=C(COC(=O)Cn1[nH]c(=O)c2ccccc2c1=O)Nc1c(Cl)cccc1C(F)(F)F,inactive,–
CNCC(O)c1ccc(O)c(O)c1 (stereo unspecified),inactive,–
CCc1noc(C)c1C(=O)N1CCCSC1=Nc1ccccc1OC,inactive,–
Cc1cccc(NC(=O)c2nc[nH]c2C(=O)NCC(=O)OCc2ccccc2)c1,inactive,–
Cn1nc(C(F)(F)F)c(C(=O)Nc2cccc(C(F)(F)F)c2)c1SCc1ccc(Cl)cc1,2.62 µM (active),–
CCc1c(C)nc(N)n2c(SCC(=O)NC3CCCCC3)nnc12,inactive,–
Cc1cccc(OCCC(=O)Nc2ccccc2C(N)=O)c1,inactive,–
O=C(CCc1nnc2ccc(NCc3ccccc3Cl)nn12)NCC1CCN(C2CCCC2)C1 (stereo unspecified),5.22 µM (active),–
COc1cccc(NC(=O)C2CCCN(c3ncnc4c3nc3n4CCCCC3)C2)c1 (stereo unspecified),8.28 µM (active),–
CN1C(=O)[C@H]2[C@@H](C3CC3)N3C(=O)CN(Cc4ccccc4)C(=O)[C@@]3(C)[C@H]2C1=O,inactive,–
CN1CCN(C(=O)C2=C[C@H](c3ccc4c(c3)OCO4)C[C@H](OCc3ccc(CO)cc3)O2)CC1,inactive,–
C#CCOCCOCCOCCNc1nc(N2CCN(C(=O)[C@H](CCCCN)n3cc([C@@H](N)C(C)CC)nn3)CC2)nc(N2CCN(C(=O)[C@H](Cc3ccc(O)cc3)n3cc([C@@H](N)C(C)CC)nn3)CC2)n1 (stereo partly specified),inactive,–
CS(=O)(=O)N(CC(=O)N1CCCC1)Cc1ccccc1,inactive,–
O=C1NCCn2nc3ccccc3c21,inactive,–
